Reference: PubChem BioAssay (Tox21)
Where “and” joins values, the source holds several entries; their conditions need not be identical. Equal entries are not always repeated. Results filed as inconclusive are left out. Where a call stands in place of a potency, no number is given. More than one record can exist for a structure, and the calls need not agree. Calls of active or inactive are those of the source. Unless noted, calls come from the whole dose curve; as a rule, active = well fitted curve in the direction sought with a large enough effect in the repeat runs; inconclusive = weak or mixed curves; inactive = no such curve, though single readings can be large; an effect the other way counts as inactive or inconclusive.

What was measured:
[1] = A CellTox Green Cytotoxicity Assay to monitor cytotoxicity in HEK293 cells - 32 hour (AID 1224881); note: nearly all actives have a fitted effect of over 40% in size; note: potency is the fitted concentration of half-maximal effect
Summary of the method: (§1)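 Fluorescence intensity, read at 0, 8, 16, 24, 32 and 40 h of compound treatment, reflected dye binding to DNA of dead HEK293 cells; compounds (23 nL, DMSO) were added 5 h after plating cells with reagent.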

[2] = A CellTox Green Cytotoxicity Assay to monitor cytotoxicity in HepG2 cells - 0 hour (AID 1224882); note: nearly all actives have a fitted effect of over 35% in size
Summary of the method: (§2)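 Using 1536-well format, dye-containing HepG2 suspension was seeded, allowed 5 h at 37 C/5% CO2, dosed by pintool with compounds, positive and negative controls, and imaged for fluorescence across 40 h.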

[3] = A CellTox Green Cytotoxicity Assay to monitor cytotoxicity in HepG2 cells - 32 hour (AID 1224883); note: nearly all actives have a fitted effect of over 50% in size; note: potency is the fitted concentration of half-maximal effect
Summary of the method: as §2

[4] = A CellTox Green Cytotoxicity Assay to monitor cytotoxicity in HEK293 cells - 8 hour (AID 1224884); note: nearly all actives have a fitted effect of over 35% in size; note: potency is the fitted concentration of half-maximal effect
Summary of the method: as §1

[5] = qHTS RealTime-Glo MT Cell Viability Assay in HepG2 cells - 16 hour (AID 1224885); note: nearly all actives have a fitted effect of over 50% in size; note: potency is the fitted concentration of half-maximal effect
Summary of the method: (§3)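 Viability was tracked continuously by NanoLuc luminescence from prosubstrate reduced by living HepG2 cells, at successive time points over 40 h of compound exposure. Cells with reagent were preincubated 5 h at 37 °C before compound addition.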

[6] = qHTS RealTime-Glo MT Cell Viability Assay in HEK293 cells - 24 hour (AID 1224886); note: nearly all actives have a fitted effect of over 50% in size; note: potency is the fitted concentration of half-maximal effect
Summary of the method: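 Viability tracked continuously by luminescence as live cells reduce a prosubstrate for NanoLuc; HEK293 cells preincubated 5 h, compound-treated at 37 C, and read at 0, 8, 16, 24, 32 and 40 h.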

[7] = qHTS RealTime-Glo MT Cell Viability Assay in HEK293 cells - 8 hour (AID 1224887); note: nearly all actives have a fitted effect of over 50% in size; note: potency is the fitted concentration of half-maximal effect
Summary of the method: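 Viable HEK293 cells reduce a cell-permeant prosubstrate; the product diffuses out and is consumed by NanoLuc in the medium to give light. Compounds went in after a 5 h incubation and plates were read over the treatment course.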

[8] = qHTS RealTime-Glo MT Cell Viability Assay in HepG2 cells - 0 hour (AID 1224889); note: nearly all actives have a fitted effect of over 50% in size
Summary of the method: as §3

[9] = A CellTox Green Cytotoxicity Assay to monitor cytotoxicity in HepG2 cells - 8 hour (AID 1224890); note: nearly all actives have a fitted effect of over 45% in size; note: potency is the fitted concentration of half-maximal effect
Summary of the method: as §2

[10] = qHTS assay to identify small molecule antagonists of the estrogen receptor alpha (ER-alpha) signaling pathway using the BG1 cell line in the presence of 0.1 nM 17-beta-estradiol - cell viability counter screen (AID 1259241); note: nearly all actives have a fitted effect of over 40% in size; note: potency is the fitted concentration of half-maximal effect
Summary of the method: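 Viability in VM7Luc4E2 cells after 22 hr compound exposure under 0.1 nM 17beta-estradiol stimulation, by CellTiter-Fluor.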

[11] = qHTS assay to identify small molecule antagonists of the androgen receptor (AR) signaling pathway using the MDA cell line in the presence of 0.5 nM R1881 - cell viability counter screen (AID 1259242); note: nearly all actives have a fitted effect of over 45% in size; note: potency is the fitted concentration of half-maximal effect
Summary of the method: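 Viability of MDA-kb2 cells was multiplexed with the luciferase AR readout; after 16 hr with compounds and R1881 at 0.5 nM final, CellTiter-Fluor fluorescence was recorded.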

[12] = qHTS assay to identify small molecule phospholipidosis (PLD) inducers (AID 1259344; active = well fitted curve in the direction sought with a large enough effect; an effect the other way counts as inactive or inconclusive)
Summary of the method: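 Fluorescent phospholipid staining (LipidTOX Red) measured by automated microscopy in fixed HepG2 cells after 24 h treatment; nuclei counterstained with Hoechst 33342; amiodarone as reference inducer.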

[13] = qHTS assay to identify small molecule HDAC inhibitors (AID 1259364);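 note: wild-type HCT-116 cells with endogenous class I/II HDAC activity; top concentration of the series differs between compounds; nearly all actives have a fitted effect of over 45% in size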
Summary of the method: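 Read-out: luminescence of HDAC-Glo I/II reagent, 30 min RT, reflecting class I/II deacetylase activity in whole HCT-116 cells pre-exposed 2 h to DMSO-dissolved compounds.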

[14] = qHTS assay to identify small molecule HDAC inhibitors - cell viability counter screen (AID 1259365); note: nearly all actives have a fitted effect of over 50% in size; note: potency is the fitted concentration of half-maximal effect
Summary of the method: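 Cytotoxicity was gauged in wild-type HCT-116 cells after a brief 2hr treatment with DMSO-dissolved compounds at 37C and 5% CO2, using CellTiter-Glo luminescence developed for 30min at room temperature.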

[15] = qHTS assay to identify small molecule agonists of the sonic hedgehog signaling (Shh) pathway - cell viability counter screen (AID 1259366); note: nearly all actives have a fitted effect of over 50% in size; note: potency is the fitted concentration of half-maximal effect
Summary of the method: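 Stable Gli1-Luc NIH/3T3 clone, 2,000 cells/well. Compound exposure 24hr at 37C. Read-out: CellTiter-Fluor fluorescence.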

[16] = qHTS assay to identify small molecule antagonists of the sonic hedgehog signaling (Shh) pathway - cell viability counter screen (AID 1259367); note: nearly all actives have a fitted effect of over 55% in size; note: potency is the fitted concentration of half-maximal effect
Summary of the method: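 Using CellTiter-Fluor, viability of Gli1-Luc reporter 3T3 cells is read by fluorescence in the wells used for the Shh luciferase assay. Treatment lasts 23 hr with conditioned medium, then reagent 1 hr at 37C.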

[17] = qHTS assay to identify small molecule agonists of the sonic hedgehog signaling (Shh) pathway (AID 1259368; calls by dose curve;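 note: NIH/3T3-derived 3T3Gli1-Luc cells carrying a stable Gli1-driven firefly luciferase reporter; series mostly up to about 92 µM; nearly all actives have a fitted effect of over 15% in size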)
Summary of the method: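 A Gli1 transcriptional response element controlled firefly luciferase in 3T3Gli1-Luc cells. Compounds and a positive control were added 4 hr after plating, and cells were incubated a further 24 hr at 37 C before luminescence detection.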

[18] = A CellTox Green Cytotoxicity Assay to monitor cytotoxicity in HEK293 cells - 16 hour (AID 1224888); note: nearly all actives have a fitted effect of over 35% in size; note: potency is the fitted concentration of half-maximal effect
Summary of the method: as §1

[19] = target: Androgen receptor (Homo sapiens) (UniProt P10275); experiment: qHTS assay to identify small molecule antagonists of the androgen receptor (AR) signaling pathway using the MDA cell line in the presence of 0.5 nM R1881 (AID 1259243)
Sequence of Androgen receptor (Homo sapiens) (P10275 whole entry, looked up): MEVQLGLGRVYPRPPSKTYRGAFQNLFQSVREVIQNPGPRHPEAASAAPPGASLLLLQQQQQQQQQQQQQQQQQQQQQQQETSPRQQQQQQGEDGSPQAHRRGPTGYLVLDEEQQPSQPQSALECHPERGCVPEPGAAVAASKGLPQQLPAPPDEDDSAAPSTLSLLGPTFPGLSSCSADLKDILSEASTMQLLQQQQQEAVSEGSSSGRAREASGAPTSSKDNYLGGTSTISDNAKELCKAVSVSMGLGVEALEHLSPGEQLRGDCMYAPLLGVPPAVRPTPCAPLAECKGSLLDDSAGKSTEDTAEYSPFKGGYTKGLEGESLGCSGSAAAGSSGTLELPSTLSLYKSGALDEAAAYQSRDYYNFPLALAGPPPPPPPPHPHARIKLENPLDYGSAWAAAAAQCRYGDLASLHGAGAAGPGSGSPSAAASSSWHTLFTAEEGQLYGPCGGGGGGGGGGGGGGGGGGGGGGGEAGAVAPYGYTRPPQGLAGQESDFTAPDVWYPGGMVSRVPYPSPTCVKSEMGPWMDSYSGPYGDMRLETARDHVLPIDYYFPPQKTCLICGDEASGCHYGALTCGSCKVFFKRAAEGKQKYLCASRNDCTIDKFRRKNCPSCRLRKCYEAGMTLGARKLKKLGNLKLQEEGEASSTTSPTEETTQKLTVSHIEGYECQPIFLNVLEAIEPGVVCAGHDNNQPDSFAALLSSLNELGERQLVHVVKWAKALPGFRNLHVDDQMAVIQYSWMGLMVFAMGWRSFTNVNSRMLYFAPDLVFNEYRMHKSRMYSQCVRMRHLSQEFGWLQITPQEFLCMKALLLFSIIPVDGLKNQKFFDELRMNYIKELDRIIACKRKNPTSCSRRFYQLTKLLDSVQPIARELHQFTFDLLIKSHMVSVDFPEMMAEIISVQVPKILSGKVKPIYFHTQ
Summary of the method: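 Reporter cells cultured without CO2 receive test chemicals, then 0.5 nM R1881 final; after 16 hr at 37C, ONE-Glo is added and light output recorded.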

[20] = target: Estrogen receptor (Homo sapiens) (UniProt P03372); experiment: qHTS assay to identify small molecule antagonists of the estrogen receptor alpha (ER-alpha) signaling pathway using the BG1 cell line in the presence of 0.1 nM 17-beta-estradiol (AID 1259244); note: nearly all actives have a fitted effect of over 50% in size; note: potency is the fitted concentration of half-maximal effect
Sequence of Estrogen receptor (Homo sapiens) (P03372 whole entry, looked up): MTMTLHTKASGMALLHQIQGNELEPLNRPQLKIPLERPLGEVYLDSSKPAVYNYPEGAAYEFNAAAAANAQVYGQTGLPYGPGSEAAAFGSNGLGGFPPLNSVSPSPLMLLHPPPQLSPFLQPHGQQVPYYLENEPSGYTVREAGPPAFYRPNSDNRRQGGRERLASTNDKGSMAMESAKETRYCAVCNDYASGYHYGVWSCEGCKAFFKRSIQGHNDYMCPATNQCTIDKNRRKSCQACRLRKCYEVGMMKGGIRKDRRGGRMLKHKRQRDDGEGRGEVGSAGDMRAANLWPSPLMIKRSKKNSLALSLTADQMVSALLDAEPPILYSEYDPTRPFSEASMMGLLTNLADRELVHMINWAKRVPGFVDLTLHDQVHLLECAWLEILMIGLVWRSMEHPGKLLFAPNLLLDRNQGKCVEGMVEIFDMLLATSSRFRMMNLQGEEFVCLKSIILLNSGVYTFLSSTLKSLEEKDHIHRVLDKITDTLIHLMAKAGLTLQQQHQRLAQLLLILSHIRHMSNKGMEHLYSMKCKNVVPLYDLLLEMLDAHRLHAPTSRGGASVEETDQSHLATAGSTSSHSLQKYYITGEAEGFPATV
Summary of the method: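 Estradiol at 0.1 nM (final) stimulates the endogenous ER-alpha of VM7Luc4E2 cells carrying an ERE-driven luciferase; compounds are co-incubated 22 h at 37C and luciferase output quantified by luminescence.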

| Structure (SMILES) | Potency [1] | Potency [2] | Potency [3] | Potency [4] | Potency [5] | Potency [6] | Potency [7] | Potency [8] | Potency [9] | Potency [10] | Potency [11] | Potency [12] | Potency [13] | Potency [14] | Potency [15] | Potency [16] | Potency [17] | Potency [18] | Potency [19] | Potency [20] |
| --- | --- | --- | --- | --- | --- | --- | --- | --- | --- | --- | --- | --- | --- | --- | --- | --- | --- | --- | --- | --- |
| Clc1ccc(COC(Cn2ccnc2)c2ccc(Cl)cc2Cl)cc1 (centres undefined) | 45.7 µM (active) and 54.7 µM (active) and inactive | inactive | 45.7 µM (active) and 54.7 µM (active) and 15.1 µM (active) | inactive | 43.5 µM (active) | 18.2 µM (active) and 21.8 µM (active) | 20.4 µM (active) and 21.8 µM (active) | inactive | inactive and 54.7 µM (active) | inactive | inactive | inactive | inactive | inactive | 36 µM (active) and 27.2 µM (active) | 45.3 µM (active) and 27.2 µM (active) and inactive | inactive | – | – | – |
| CC(C)N1C(=O)N(c2ccccc2)CSC1=NC(C)(C)C | inactive | inactive | inactive | inactive | inactive | 19.5 µM (active) | – | inactive | inactive | inactive | inactive | – | inactive | inactive | inactive | inactive | – | inactive | 54.5 µM (active) | – |
| CC(=O)Nc1ccc2c(c1)Cc1ccccc1-2 | inactive | inactive | inactive | inactive | inactive | inactive | inactive | inactive | inactive | inactive | inactive | – | – | inactive | inactive | inactive | inactive | inactive | – | inactive |
| c1ccc2cc3c(cc2c1)-c1cccc2cccc-3c12 | inactive | inactive | inactive | inactive | inactive | inactive | inactive | inactive | inactive | – | inactive | – | inactive | inactive | – | inactive | inactive | inactive | 3.02 µM (active) | – |
| CCCCCCCCCC[N+](C)(C)CCCCCCCCCC | 17.4 µM (active) | inactive | 9.77 µM (active) | 17.4 µM (active) | 11 µM (active) | 1.74 µM (active) | 21.9 µM (active) | – | 19.5 µM (active) | – | 54.5 µM (active) | inactive | – | 68.6 µM (active) | 21.7 µM (active) | 13.7 µM (active) | inactive | 17.4 µM (active) | – | 30.6 µM (active) |
| C[C@]12Cc3nonc3C[C@@H]1CC[C@@H]1[C@@H]2CC[C@@]2(C)[C@H]1CC[C@]2(C)O | inactive | inactive | inactive | inactive | inactive | 19 µM (active) | – | inactive | inactive | inactive | inactive | – | inactive | inactive | – | inactive | – | inactive | 21.1 µM (active) | – |
| O=C1C=CC(=O)c2ccccc21 | 6.16 µM (active) | inactive | 12.3 µM (active) | inactive | 19.5 µM (active) | 5.49 µM (active) | 6.16 µM (active) | – | 15.5 µM (active) | 19.3 µM (active) | 30.6 µM (active) | – | – | 48.6 µM (active) | 12.2 µM (active) | 15.4 µM (active) | inactive | inactive | 19.3 µM (active) | 10.9 µM (active) |
